This is a sample that favours compounds with a hit; in the whole collection about 2% have one here.
TLR9-MyD88 inh: inhibitors of human TLR9-MyD88 binding; AID 504734; inhibition, % at 4.98 µM; Q9NR96+Q99836; CHO BLA complementation TLR9-MyD88, CCF4 FRET ratio; actives 0.21% (n = 340,000);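 active means inhibition above the mean over all tested compounds plus 3 SD, cut at about 21% in these data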;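 further: 0% = DMSO only wells and 100% = clavulanate BLA inhibitor control wells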
Granule exo inh: lytic granule exocytosis inhibition | TALL-104 LAMP-1 surface exposure, flow cytometry; cells stimulated with thapsigargin and PMA | actives 0.66% (n = 360,000) | inhibition, % at 10 µM;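 active means inhibition above about 55%, limit read from the data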
TLR4-MyD88 BLA: inhibitors of human TLR4-MyD88 binding; O00206+Q99836; HeLa CL3-4 TLR4/MyD88 BLA complementation, FRET ratio; inhibition, % at 8.4 µM; AID 861; actives 0.18% (n = 200,000); in the data active means inhibition above about 25%;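 further: 0% = vehicle and 100% = reference inhibitor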
ABHD5 PLIN5 PPI: inhibitors of human ABHD5-perilipin-5 interaction; Q00G26+Q8WTS1; Split G. princeps luciferase complementation, luminescence, 4 h; inhibition, % at 4 µM; actives 0.78% (n = 360,000); AID 602281;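 active means inhibition above the mean inhibition across every tested compound plus 3 SD, cut at about 22% in these data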;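 further: 0% = DMSO only wells and the 100% control is not disclosed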
NOD2 RIPK2 PPI: blocks binding of human NOD2 to RIPK2 | O43353 | CHO BLA complementation NOD2-RIPK2, CCF4 ratio | inhibition, % at 4.98 µM | actives 0.38% (n = 360,000) | AID 624267; in the data active means inhibition above about 21%;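 further: 0% = vehicle only and 100% = reference blocker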
B2AR ag: agonists of human beta-2 adrenergic receptor inducing internalization | actives 0.43% (n = 340,000) | Am2.2-beta2AR cells, FAP receptor internalization, flow cytometry | response, % (concentration not given with the values) | P07550;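 active means response above a set limit, near 3 SD of response in nonfluorescent compounds, cut at about 42% in these data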
ABHD5-PLIN5 conf: confirmation of human ABHD5-PLIN5 interaction inhibitors. shares compounds with ABHD5 PLIN5 PPI. biochemical ABHD5-PLIN5 interaction, luminescence. inhibition, % at 4 µM. actives 67% (n = 2,200); in the data active means inhibition above about 23%;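 further: 0% = DMSO vehicle wells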
HNF4 split-luc: counter-screen for ABHD5-PLIN5 inhibitors: HNF4 split-luciferase; AID 651674; shares compounds with ABHD5 PLIN5 PPI; inhibition, % at 4 µM; actives 77% (n = 2,200); HNF4 dimerization, luminescence, biochemical;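 active means mean inhibition across replicate wells exceeding the computed hit threshold, cut at about 13% in these data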;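 further: light from luciferase halves that rejoin when HNF4 fusion proteins dimerize; 0% = DMSO only wells and the 100% control is not given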
Numbers without * were called inactive; x = no result given.

SMILES	TLR9-MyD88 inh	Granule exo inh	TLR4-MyD88 BLA	ABHD5 PLIN5 PPI	NOD2 RIPK2 PPI	B2AR ag	ABHD5-PLIN5 conf	HNF4 split-luc
COc1cccc(C(=O)/C=C/c2ccc(N3CCCCC3)c([N+](=O)[O-])c2)c1	0	0	4	29*	3	2	87*	73*
O=C1Nc2ccccc2/C1=C/c1ccccc1F	7	24	x	27*	4	11	44*	41*
CN(C)CCOc1ccccc1Cc1ccccc1	-2	4	x	35*	-1	-1	73*	25*
CCCNC(=O)c1cc(S(=O)(=O)N2CCC3(CC2)OCCO3)ccc1F	7	9	x	-1	10	x	x	x
COc1cccc(Cn2c(C(C)n3c(C)nc4ccccc43)nc3ccccc32)c1 (configuration not stated)	x	1	x	4	1	x	x	x
O=C(O)c1cccc(-c2ccc3c(c2)OCO3)c1	3	2	x	88*	-2	0	2	4
COc1ccc2[nH]c(=O)c(C(c3nnnn3C(C)(C)C)N(Cc3ccco3)CC3CCCO3)cc2c1 (configuration not stated)	1	-4	-1	24*	-8	0	28*	72*
CC(=O)c1ccc(Cc2ccc(C(C)=O)s2)s1	-8	-6	x	13	-11	x	x	x
O=C(CC(C(=O)O)c1ccc(Cl)cc1)c1ccccc1 (configuration not stated)	7	-8	-8	4	0	-3	x	x
O=C(Cc1coc2cc(O)ccc12)N1CCN(S(=O)(=O)c2ccc(Br)cc2)CC1	4	-5	x	-10	-4	-5	x	x
COc1ccc2ccccc2c1C=NN1CCCCC1	13	-3	x	-20	1	x	x	x
Cc1cccc(C(=O)Nc2cccc(C(=O)N/N=C/c3ccncc3)c2)c1	0	-5	-1	2	3	2	x	x
NC1=NC(=O)/C(=C/c2cccc(F)c2)S1	-2	-6	x	1	-6	4	x	x
COc1cc2ccccc2nn1	13	-4	x	2	16	-4	x	x
O=C(Nc1ccccc1)Nc1nnc([C@H]2C[C@H](O)[C@@H](CO)O2)s1	x	-12	x	3	-8	x	x	x
NC(=Nc1ccccc1)N(c1ccccc1)c1ccccc1	-6	-19	x	1	-10	-5	x	x
CC(=O)C1=CCC(c2ccc(C)cc2)N(S(=O)(=O)c2ccc(Cl)cc2)C1 (configuration not stated)	x	44	x	7	-9	x	x	x
O=C1NC[C@H](Cc2ccccc2)N(CC2CCN(CCC34CC5CC(CC(C5)C3)C4)CC2)C1=O	-7	-4	x	-3	-6	13	x	x
CC(C)(C)C1CCC(OCC(O)CN2CCN(c3ccccn3)CC2)CC1 (configuration not stated)	-5	-1	2	4	-3	2	x	x
COc1ccc(C(OC(=O)c2cccs2)C(=O)NCC2CCCO2)cc1 (configuration not stated)	9	1	6	2	-6	8	x	x
O=C(C=Cc1ccccc1)c1c[nH]c2ccccc2c1=O	0	5	x	27*	9	-5	74*	63*
CCOC(=O)C1=C(C)NC2=C(C(=O)C(C(=O)OCC)C(c3ccco3)C2)C1c1ccccn1 (configuration not stated)	1	0	-8	42*	-7	-4	3	17*
O=C(NC1CCCCC1)C(c1ccccc1)n1c(=O)c(-c2ccco2)nc2ccccc21 (configuration not stated)	x	5	x	86*	-9	x	97*	54*
CC[n+]1c(C)sc2c3ccsc3ccc21	-13	8	15	-10	-13	10	x	x
CCOc1ccc(CCN2C(=S)N([C@@H](CC(C)C)CN3CCCC3CN3C(=S)NC[C@@H]3CC(C)C)C[C@@H]2CC(C)C)cc1 (some centres not stated)	-2	15	x	1	-2	6	x	x
SMILES	TLR9-MyD88 inh	Granule exo inh	TLR4-MyD88 BLA	ABHD5 PLIN5 PPI	NOD2 RIPK2 PPI	B2AR ag	ABHD5-PLIN5 conf	HNF4 split-luc
Cc1nnc(NC(=O)c2nc(S(=O)(=O)Cc3ccccc3C)ncc2Cl)s1	10	2	x	31*	11	10	72*	48*
C#CCN(C[C@@H]1[C@@H](OC(=O)NCc2ccco2)[C@@H](OC(=O)NCc2ccco2)Cn2c(=O)ccc(=O)n21)S(=O)(=O)c1ccc(C)cc1	10	5	x	27*	-4	x	41*	26*
CCOc1ccc(S(=O)(=O)Nc2cc(SCC(=O)O)c(O)c3ccccc23)cc1	6	0	x	-18	4	1	x	x
CC(O)c1nc2ccccc2n1CC(=O)Nc1ccc2c(c1)OCCO2 (configuration not stated)	-2	-1	-15	0	-10	1	x	x
C=CCN1C(=O)N/C(=C/c2ccc(C)o2)C1=O	-8	21	-4	31*	-3	9	14	88*
CC(=O)/C=C/c1ccc2ccccc2n1	-1	11	8	85*	14	15	84*	91*
COC(=O)C1=C(C)NC(C)=C(C(=O)OCC(C)C)C1c1ccccc1[N+](=O)[O-] (configuration not stated)	5	68*	x	36*	5	19	36*	95*
CCCNC(=O)c1cc(C2CCCCN2C(=O)c2cc(OC)c(C)c(OC)c2)on1 (configuration not stated)	x	1	x	7	-2	x	x	x
